Compound activity from PubChem.
VACV mCherry inh – qHTS for Stage-Specific Inhibitors of Vaccinia Orthopoxvirus: mCherry Reporter Primary qHTS | 0.63% of 310,000 active | Vaccinia virus mCherry reporter infection, fluorescence | Potency, µM (top dose mostly 36.5 µM), without a hit: at the highest dose activity change, negative = inhibition, actives largely listed as inhibitors; calls by dose curve; tested in A549 cells; further: potency means the concentration at half of the fitted maximal effect; nearly all actives have a fitted effect of over 35% in size
HCV inh – qHTS Assay for Inhibitors of Hepatitis C Virus (HCV). Huh7.5.1 HCVcc-Cre infection, luciferase reporter, 44 h. Potency, µM (doses to about 41.8 µM), without a hit: at the highest dose activity change, negative = inhibition, hits mostly inhibitors. 3.4% of 340,000 active; active means well fitted inhibition curve with a large enough effect; inconclusive means small, poorly fitted or top-dose-only effect, or another doubt; inactive means no such curve, though single readings can be large or run the other way; further: potency means the concentration at half of the fitted maximal effect
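After 44 h co-culture of compound, cells and HCVcc-Cre (~0.5 moi), substrate is added for 15 min at room temperature and luciferase measured over 15 sec. Cells were seeded at 1,000/well and pre-cultured 4 h.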
Marburg entry inh – qHTS for inhibitors of binding or entry into cells for Marburg Virus. Marburg virus pseudotyped entry inhibition, cell reporter. Potency, µM (highest dose often 37.8 µM), inactives show at the top dose activity change, negative = inhibition, usual class: inhibitors. 1.8% of 300,000 active; calls by dose curve; tested in HEK293 cells; further: potency means the concentration at half of the fitted maximal effect
HCMV inh – qHTS Assay for inhibitors of the human cytomegalovirus (HCMV). HFF cells, HCMV-luciferase reporter, 72 h; active compounds read low. activity change, negative = inhibition, % at 57.5 µM. 4.5% of 410,000 active; in the data active means activity change below about -60%; inconclusive means no clear call, values can overlap the other calls; inactive means above about -39%
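Two compound doses tested in HFFs infected with HCMV-luciferase, MOI 1 PFU/cell, 72 h at 37C. Lysate luminescence read with OneGlo; data normalized against buffer-only and 10uM Salinomycin inhibitor controls.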
LASV entry inh – qHTS for Inhibitors of binding or entry into cells for Lassa Virus. Lassa virus pseudotype entry inhibition, cell reporter. Potency, µM (doses to about 37.9 µM), without a hit: at the highest dose activity change, negative = inhibition, actives largely listed as inhibitors. 1.2% of 300,000 active; calls by dose curve; tested in HEK293 cells; further: potency means the concentration at half of the fitted maximal effect; nearly all actives have a fitted effect of over 50% in size
Vaccinia Venus – qHTS for Stage-Specific Inhibitors of Vaccinia Orthopoxvirus: Venus Reporter Primary qHTS. Vaccinia virus Venus reporter expression, fluorescence. Potency, µM (top dose mostly 36.5 µM), for inactives: top-dose activity change, negative = inhibition, hits mostly inhibitors. AID 720580, 2013. 0.46% of 330,000 active; calls by dose curve; tested in A549 cells; further: potency means the concentration at half of the fitted maximal effect; nearly all actives have a fitted effect of over 30% in size
Starred values were filed as active, the others as inactive; i = inactive; ? = inconclusive; . = no result shown; [ ] = remark or other dose. Hits are enriched below; roughly 7.8% of the tested compounds scored in any of these assays. On the % scale 0 is the no-effect control and ±100 the full control effect.

SMILES | VACV mCherry inh | HCV inh | Marburg entry inh | HCMV inh | LASV entry inh | Vaccinia Venus
COc1ccc(/C(O)=C2\C(=O)C(=O)N(CCCN(C)C)[C@H]2c2ccccc2)cc1OC | . | . | 7.0% | . | . | .
CC(=O)Nc1ccc(S(=O)(=O)N2c3ccccc3C(C)=CC2(C)C)cc1 | -24.4% | 8.0% | ? | -80.4* | ? | -20.2%
O=C1c2ccc([N+](=O)[O-])cc2C(=O)N1c1ccc(Cl)cn1 | . | 12.4% | . | -10.2 | . | .
Cc1ccc(C)c(NC(=O)CN(C)C(=O)[C@@H](NC(=O)c2ccc(C(C)(C)C)cc2)C(C)C)c1 | 28.2µM* | ? | ? | -35.6 | ? | 14.1µM*
Cc1cc(C(=O)C(C)OC(=O)c2ccc(NC(=O)CC#N)cc2)c(C)n1-c1ccc(OC(F)F)cc1 (centres undefined) | -9.6% | ? | ? | ? | 14.1µM* | ?
COc1ccc(/C=C2\CCc3ccccc3C2=O)cc1Cn1cccn1 | . | ? | 18.3µM* | ? | ? | .
COc1cc(CNc2ccc3[nH]c(=O)[nH]c3c2)ccc1OCc1ccc(C)cc1 | ? | ? | -23.9%[46.1 µM] | 13.9 | -12.4%[46.1 µM] | ?
COc1ccc(/C=N/OCC(=O)Nc2cc(C)on2)cc1OC | i | -10.2% | 0.9% | -8.7 | 12.7% | -7.9%
COc1cccc(N2CCN(c3c4c(nc5nncn35)CCC4)CC2)c1 | ? | . | ? | -94.7* | -21.4%[46.1 µM] | ?
CC(=O)Nc1sc2c(c1-c1nc3ccccc3s1)CN(C(C)C)CC2 | . | . | . | -97.3* | . | .
CCC(=O)N1CCc2cc(CNS(=O)(=O)c3ccc(Cl)s3)ccc21 | i | . | . | -31.6 | -14.2%[46.1 µM] | -16.2%
Cn1c(SCc2cccc(C#N)c2)nc2ccccc2c1=O | i | 31.6µM* | -7.0%[46.1 µM] | -64.3* | ? | -11.1%
COc1ccc(Nc2cc(C(=O)NCCCN(C)Cc3ccccc3)c3ccccc3n2)cc1OC | -29.3% | . | . | -99.9* | 2.5%[46.1 µM] | -21.1%
CCCCCNC1=CC(=O)CC(c2ccccc2)C1 (centres undefined) | . | -12.9% | -21.8% | 20.2 | -22.2% | ?
COc1ccc(CCNC(=O)Cn2nnc(-c3ccc(C(F)(F)F)cc3)n2)cc1OC | 9.9% | . | -8.6%[46.1 µM] | -37.7 | -3.1%[46.1 µM] | 2.3%
COc1ccc(CNC(=O)C2CCCN(S(=O)(=O)c3ccc4c(ccn4C)c3)C2)c(OC)c1 (centres undefined) | -15.2% | . | . | -33.0 | 1.6%[46.1 µM] | -9.8%
CCOc1ccc(C(=O)Nc2cccc(C(=O)OCc3cc(=O)n4nc(C5CC5)sc4n3)c2)cc1 | ? | . | . | 36.3 | 29.0%[46.1 µM] | ?
CS(=O)(=O)c1ccc(Cl)c(NC(=O)C2CCN(S(=O)(=O)c3cccs3)CC2)c1 | . | -22.8% | . | -5.7 | . | .
Cc1c(Cl)cccc1NC(=S)N1CCCN(Cc2ccc(F)cc2)C1 | -18.8% | -19.5% | 3.98µM* | 0.0 | 21.0%[46.1 µM] | -12.9%
O=C1CCCC2=C1C(c1cccc(O)c1)C1=C(N2)c2ccccc2C1=O (centres undefined) | -3.4% | -26.4% | -10.1%[46.1 µM] | -0.9 | -12.1%[46.1 µM] | -13.5%
CN1CCN(S(=O)(=O)c2ccc(SCCOc3ccc(Cl)cc3)nc2)CC1 | ? | ? | ? | -35.2 | -17.3% | -20.6%
CCC(C)(C)C1CCC2(CC1)NC(=O)N(CC(=O)N(C)Cc1ccc3c(c1)OCCO3)C2=O (centres undefined) | . | 12.6µM* | . | ? | . | .
COc1ccc(Cn2cnc3cnc(Nc4ccc(NC(C)=O)cc4)cc32)cc1OC | . | . | . | -72.4* | . | .
Cn1cnnc1Sc1ccc(CN2CCOc3ccc(C4=Cc5ccccc5C4)cc3C2)o1 | -3.9% | . | . | . | . | -13.8%
O=c1c2c3nc4ccccc4nc3n(-c3ccc4c(c3)OCCO4)c2ncn1C1CCCC1 | -12.9% | 5.9% | ? | -77.4* | ? | -3.3%
SMILES | VACV mCherry inh | HCV inh | Marburg entry inh | HCMV inh | LASV entry inh | Vaccinia Venus
C[C@]12CC[C@@H]3c4ccc(O)cc4CC[C@H]3[C@@H]1CC[C@@H]2OC(=O)CCC(=O)O | -15.1% | 5.0%[8.37 µM] | -16.5% | -100.3* | 2.8% | -20.5%
CC(C)Oc1ccc(C(=O)NC2=NCCS2)cc1 | i | 20.7% | 8.91µM* | 60.7 | ? | -5.8%
Oc1ccc(C[C@H]2CN([C@@H](Cc3cccc(O)c3)CN3CCC[C@@H]3CN3C(=S)NC[C@@H]3Cc3ccccc3)C(=S)N2CC2CCCCC2)cc1 | ? | . | . | -71.6* | . | ?
O=C1C2CCCN2C(c2cccs2)N1c1ccc(Cl)cc1 (centres undefined) | . | 1.5% | ? | -73.9* | 7.3µM* | .
COC(=O)[C@H](NC(=O)c1cc(-c2ccccc2)nc2ccccc12)c1ccccc1 | -11.5% | 35.5µM* | ? | -24.3 | ? | -4.9%
O=C(CCN1CCOCC1)NNC(=O)/C(=C/c1ccccc1)NC(=O)c1ccccc1 | -19.5% | 18.9% | ? | 1.2 | 11.2µM* | -7.7%
Cc1cccnc1-c1cccc2c1OC(CNC(=O)/C=C/c1cccs1)C2 (centres undefined) | -6.1% | . | . | . | . | 4.4%
Cc1cc(C(=O)N/N=C/c2cccnc2)c(C)o1 | . | 7.4% | 13.2% | -98.9* | 5.2% | -11.6%
Clc1ccccc1-c1nc2c(NCc3ccccc3)nccc2[nH]1 | . | . | . | 3.1 | . | .
O=S(=O)(c1ccc(SCCOc2cccc(Br)c2)nc1)N1CCCC1 | -7.2% | 10µM* | -20.6% | -37.8 | -18.6% | -21.3%
CCC12C(=O)C(CC)(C(c3ccccc3)=C1c1ccccc1)[C@@H]1C(=O)N(c3ccc(C)cc3)C(=O)C12 (some centres undefined) | -11.4% | 9.3% | -21.2% | -8.7 | -3.8% | -5.7%
CCN(CC)C(=O)Oc1ccc2ccccc2c1Br | -2.6% | ? | ? | -88.9* | ? | 8.8%
CCOCCCNCc1ccc(OC)c(OC)c1 | -20.0% | 11.8% | -0.2%[46.1 µM] | 36.4 | -11.8% | -11.9%
COC(=O)c1sccc1S(=O)(=O)N(CC(=O)NCc1ccc(F)cc1)c1ccccc1 | -1.6% | . | . | 13.9 | -25.3%[46.1 µM] | 9.9%
CCn1c(-c2cccnc2)nc2cc(NC(=O)COC)cc(C(=O)N3CCOc4ccccc4C3)c21 | -13.6% | . | . | . | . | -11.6%
Cc1cccc(-c2noc(-c3ccc(N4CCCC4)c([N+](=O)[O-])c3)n2)c1 | 0.4% | . | ? | -74.2* | -6.2%[46.1 µM] | -4.9%
CC(C)CCN(CCC(C)C)CC(O)Cn1c2ccccc2c(=O)c2ccccc21 (centres undefined) | . | ? | . | 8.1 | . | .
CC1(Oc2ccc(Cl)cc2)CCN(Cc2ccc(-c3ccccn3)cc2)C1 (centres undefined) | -4.4% | . | . | -82.2* | . | -1.8%
O=C(Cc1ccc(Cl)cc1)N/N=C/c1ccccc1 | . | 5.3% | . | -68.2* | . | .
CCC(CC)C(=O)Nc1ccc(C(=O)OCc2cc(=O)n3nc(C4CC4)sc3n2)cc1 | -19.8% | . | . | -25.9 | ? | 12.2%
COc1ccc2cc(CNCCOCCOCCNCc3ccc4cc(OC)ccc4c3)ccc2c1 | ? | 3.98µM* | ? | -97.6* | ? | ?
COC(=O)c1cc(CSc2nnc(-c3ccccc3)c(-c3ccccc3)n2)oc1C | . | 25.1µM* | ? | -9.3 | ? | -6.0%
COc1ccc(Nc2ncnc3sc(-c4ccccc4)cc23)cc1 | . | 10µM* | 14.9% | -5.9 | -4.1% | .
O=C(OCC(=O)c1c[nH]c2ccccc12)c1ccc([N+](=O)[O-])s1 | ? | ? | 1.8% | 14.2 | -9.6%[46.1 µM] | -17.5%
